Assay results taken from PubChem BioAssay.

Assays:
[1] = biological target: Tumor necrosis factor receptor superfamily member 10B (Homo sapiens) (UniProt O14763); assay: viability loss of caspase-8 NB7 cells with TRAIL – with/without TRAIL, luminescence panel, confirmation (AID 651596); details: NB7 neuroblastoma + caspase-8, TRAIL sensitization, NB7 Caspase-8, with TRAIL, mean of runs, at 10 µM, stronger effect = higher value
[2] = as above; details: NB7 neuroblastoma + caspase-8, without TRAIL, NB7 Caspase-8, without TRAIL, mean of runs, at 10 µM

Tumor necrosis factor receptor superfamily member 10B (Homo sapiens), sequence (O14763 whole entry, looked up): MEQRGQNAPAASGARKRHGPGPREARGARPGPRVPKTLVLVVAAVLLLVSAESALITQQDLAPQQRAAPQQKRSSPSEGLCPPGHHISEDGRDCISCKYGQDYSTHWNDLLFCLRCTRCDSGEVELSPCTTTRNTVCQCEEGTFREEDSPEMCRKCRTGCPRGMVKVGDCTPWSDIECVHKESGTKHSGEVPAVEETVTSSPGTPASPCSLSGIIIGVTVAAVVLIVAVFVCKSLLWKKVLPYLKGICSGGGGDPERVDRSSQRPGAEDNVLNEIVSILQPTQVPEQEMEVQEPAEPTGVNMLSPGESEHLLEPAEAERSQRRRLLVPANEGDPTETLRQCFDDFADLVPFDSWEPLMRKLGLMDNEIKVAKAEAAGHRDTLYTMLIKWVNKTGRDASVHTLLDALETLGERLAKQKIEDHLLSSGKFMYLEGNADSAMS

CCOc1ccc2nc(NC(=O)c3ccco3)sc2c1
activity [1]: 74.4%
activity [2]: 69.8%

COc1ccc(-c2cc3cccc(OC)c3oc2=O)cc1
activity [1]: 81.8%
activity [2]: 80.2%

O=C(CCl)N1c2ccccc2CCc2ccccc21
activity [1]: 99.8%
activity [2]: 99.7%

O=C(Nc1ccccc1NC(=O)c1c(F)c(F)c(F)c(F)c1F)c1c(F)c(F)c(F)c(F)c1F
activity [1]: 90.2%
activity [2]: 96.2%

COc1ccccc1-c1nc(-c2ccccn2)no1
activity [1]: 76.7%
activity [2]: 72.7%

Cc1nc(NC(=S)NC(=O)c2ccccc2)sc1C
activity [1]: 57.1%
activity [2]: 57%

Cc1cc(O)c(C(=O)/C=C/c2ccc(Cl)cc2)c(=O)o1
activity [1]: 83.4%
activity [2]: 79.5%

O=C1Nc2ccccc2N(C(=O)c2ccc3ccccc3c2)C1c1nc2ccccc2[nH]1 (stereo not drawn)
activity [1]: 48.1%
activity [2]: 43.4%

CC(C)OC(=O)c1sc2nc(-c3ccccc3)ccc2c1N
activity [1]: 58.5%
activity [2]: 60.3%

CCn1cc(C(=O)NCC(OC)OC)c(=O)c2cc(S(=O)(=O)N3CCC(C)CC3)ccc21
activity [1]: 57.3%
activity [2]: 64.5%

CCOC(=O)C1=C(C)OC(=Cc2ccc(OC)cc2)C1=O
activity [1]: 70.6%
activity [2]: 70%

Nc1nc(N)c2nc(-c3ccccc3)c(N)nc2n1
activity [1]: 74.7%
activity [2]: 80.7%

Nc1ccc(-c2nc3ncccc3o2)c(Cl)c1
activity [1]: 43.9%
activity [2]: 32.2%

O=c1oc2ccccc2cc1-c1csc(Nc2nc3c(F)cccc3s2)n1
activity [1]: 11.9%
activity [2]: 5.5%

CN(C)c1cccc(C(=O)N/N=C/c2ccccc2F)c1
activity [1]: 82.8%
activity [2]: 73.2%

CCc1ccc(C(=O)Nc2nnn(CC)n2)cc1
activity [1]: 73.6%
activity [2]: 75.5%

CC(C)Cc1nc2oc3c(Cl)ncnc3c2c2c1CCC2
activity [1]: 95.9%
activity [2]: 96.4%

O=C(Nc1ccc2c(c1)OCCO2)c1cc2ccccc2o1
activity [1]: 82%
activity [2]: 76.8%

Cc1nn(-c2ccccc2)c(/N=C/c2ccc(O)cc2)c1-c1ccccc1
activity [1]: 39.1%
activity [2]: 13.9%

COc1ccc(C(C(=O)NC2CCCCC2)N(C(=O)CCl)c2ccc(Cl)cc2)cc1 (stereo not drawn)
activity [1]: 98.4%
activity [2]: 98.9%

COc1ccc(CN(C(=O)CSc2nnc(-c3ccccc3C)o2)c2ccc(F)cc2)cc1
activity [1]: 97.9%
activity [2]: 97.3%

CCOc1ccc(N/C=C/C(=O)c2ccccc2)c([N+](=O)[O-])c1
activity [1]: 92.7%
activity [2]: 89.7%

NC(Cc1ccc(Cl)cc1)c1csc(NC(=O)NCC2CCCCC2)n1 (stereo not drawn)
activity [1]: 58.4%
activity [2]: 88.1%

O=C(Nc1cc(S(=O)(=O)N2CCOCC2)ccc1N1CCOCC1)c1ccc([N+](=O)[O-])s1
activity [1]: 39.1%
activity [2]: 41.4%

O=C(CSC(=S)N1CCCCC1)c1ccccc1
activity [1]: 50.8%
activity [2]: 35.2%

O=C(CCl)Nc1ccc(-c2ccccc2)cc1
activity [1]: 99.3%
activity [2]: 99.7%

CCN(CC(=O)N1CCc2ccccc2C1)S(=O)(=O)c1ccc2ccccc2c1
activity [1]: 42.7%
activity [2]: 62.5%

CNS(=O)(=O)c1cccc(C(=O)OCC(=O)c2cc(C)n(CC3CCCO3)c2C)c1 (stereo not drawn)
activity [1]: 77.7%
activity [2]: 67%

COc1ccc(/C=C(\C#N)c2nc3ccccc3[nH]2)cc1O
activity [1]: 56.5%
activity [2]: 72.5%

CNC[C@H](Cc1ccccc1)NC[C@@H](Cc1cccc2ccccc12)NCCc1ccc(C)cc1
activity [1]: 95.4%
activity [2]: 99.1%

COc1cc(C(=O)Oc2ccccc2/C=N/NC(=O)c2ccc(C)cc2)cc(OC)c1OC
activity [1]: 51%
activity [2]: 52.7%

C=CCOn1c(C)c(C(C)=O)c2c3no[n+]([O-])c3ccc21
activity [1]: 53.5%
activity [2]: 64.2%

CCS(=O)(=O)c1ncc(Cl)c(C(=O)Nc2ccc(S(=O)(=O)N(C)c3ccccc3)cc2)n1
activity [1]: 99.2%
activity [2]: 99.7%

O=C(NC1=NC2CCCCC2N1)c1ccccc1 (stereo not drawn)
activity [1]: 62.8%
activity [2]: 52.1%

O=c1c2ccccc2oc2ccc(NCCCn3ccnc3)cc12
activity [1]: 44%
activity [2]: 30.3%

O=C(OCc1cc(=O)oc2cc(O)ccc12)c1cc(S(=O)(=O)N2CCOCC2)ccc1F
activity [1]: 84.1%
activity [2]: 70.9%

Cn1c(-c2ccc(Br)o2)nc2ccccc21
activity [1]: 57.9%
activity [2]: 61.8%

CCc1ccc(C2=NN(C(=O)OC)C(O)(C(F)(F)F)C2)cc1 (stereo not drawn)
activity [1]: 45.8%
activity [2]: 59%

CC(C)(C)c1ccc(-c2noc(CCC(=O)Nc3cccnc3)n2)cc1
activity [1]: 48.3%
activity [2]: 50.9%

COc1ccc(NC(=O)c2cccc(N3C(=O)c4ccc(C(=O)Nc5ccc(OC)c(O)c5)cc4C3=O)c2)cc1O
activity [1]: 71.7%
activity [2]: 85.6%

Cc1cc(C)nc(NC(=O)/C=C/c2ccc3c(c2)OCO3)c1
activity [1]: 70.2%
activity [2]: 75.5%

Cc1cc(NC(=O)c2ccc3c(c2)OCO3)no1
activity [1]: 46.2%
activity [2]: 48.3%

COc1ccc(N(C(=O)CCl)C(C(=O)NCCc2ccccc2)c2cccs2)cc1Cl (stereo not drawn)
activity [1]: 98.3%
activity [2]: 99.1%

CCn1nc(C(=O)NCCc2ccc(S(N)(=O)=O)cc2)c2ccccc2c1=O
activity [1]: 16%
activity [2]: 41.1%

CCc1nnc(NC(=O)CSc2nc(C)cc(C)c2C#N)s1
activity [1]: 81.2%
activity [2]: 80%

O=c1c2c3c(sc2nc2n1N=C(c1cccs1)CS2)CCCC3
activity [1]: 74.5%
activity [2]: 77%

CCc1ccc(Nc2n[n+](-c3ccccc3)c(-c3ccc(N(CC)CC)cc3)s2)cc1
activity [1]: 45.2%
activity [2]: 41.2%

Nc1nc(N)c2cc(S(=O)(=O)c3cccc(C(F)(F)F)c3)ccc2n1
activity [1]: 60.4%
activity [2]: 76.5%

O=C(N/N=C\c1cccc(OC(=O)c2ccco2)c1)c1ccc2c(c1)OCO2
activity [1]: 83%
activity [2]: 74.1%

Cn1c(=O)n(CCc2ccccc2)c(=O)c2c1nc1n2CCCN1CCc1ccccc1
activity [1]: 21.1%
activity [2]: 24.9%

Cc1ccc(C(=O)Nc2ccc3c(c2)OCCO3)c(Cl)c1
activity [1]: 92.3%
activity [2]: 90.8%

Cc1ccc(C(=O)COC(=O)c2ccc3c(c2)C(=O)N(c2cccc4ncccc24)C3=O)cc1
activity [1]: 54.7%
activity [2]: 43.5%

CCOC(=O)c1sc(N(Cc2ccccc2)C(=O)CCl)nc1C
activity [1]: 99.1%
activity [2]: 76.5%

COc1ccc(-n2nc3cc(C)c(NC(C)=O)cc3n2)cc1
activity [1]: 71.8%
activity [2]: 75.7%

C(=Cc1nc2ccccc2o1)c1ccc2c(c1)OCO2
activity [1]: 86.1%
activity [2]: 84%

CCCCCCC[N+](CC)(CC)CCCCc1ccc(Cl)cc1
activity [1]: 43.9%
activity [2]: 47.1%

O=C1Nc2cc(C(=O)NCCN3CCCCCC3)ccc2S/C1=C/c1ccccc1F
activity [1]: 82.5%
activity [2]: 96%

COc1ccc(/C=C(\C#N)C(=O)OCC(=O)Nc2ccc(-c3nc4ccc(C)cc4s3)cc2)cc1
activity [1]: 42.9%
activity [2]: 27.9%

O=C(Nc1nc2ccccc2[nH]1)c1ccccc1O
activity [1]: 63.1%
activity [2]: 65.9%

CC(C)Oc1ccc(C(=O)NC2=NCCS2)cc1
activity [1]: 57.7%
activity [2]: 61.8%

COc1ccc(CC(N)c2csc(NC(=O)Nc3cccc(C(F)(F)F)c3)n2)cc1 (stereo not drawn)
activity [1]: 39.6%
activity [2]: 87%

Clc1ccc(-c2nc3n(n2)Cc2ccccc2-3)cc1
activity [1]: 65.8%
activity [2]: 76.6%

O=C(COc1ccc(CO)cc1Cl)Nc1ccc(F)cc1
activity [1]: 44.5%
activity [2]: 47.6%

O=C(Nc1ccc2c(c1)CCC2)c1ccccc1F
activity [1]: 30.3%
activity [2]: 36.4%

O=S(=O)(c1ccc2c(c1)C(=NO)c1cc(S(=O)(=O)N3CCCCC3)ccc1-2)N1CCCCC1
activity [1]: 98.8%
activity [2]: 99.3%

COc1ccc(N2Cc3ccc(OC)c(OC)c3C2=O)cc1
activity [1]: 40.6%
activity [2]: 37.8%

Cc1ccc(NC(=O)c2nc(S(=O)(=O)Cc3ccccc3)ncc2Cl)cc1
activity [1]: 83.5%
activity [2]: 96.1%

COC(=O)c1nc(NC(=S)NC(=O)c2cccs2)sc1C
activity [1]: 53.8%
activity [2]: 37.9%

CC(C)(C)c1csc(NC(=O)Nc2ccccc2)n1
activity [1]: 41.3%
activity [2]: 50%

CSC(=Nc1ccccc1)N=C(SCc1ccccc1)N(C)C
activity [1]: 96.8%
activity [2]: 98.5%

CCOC(=O)c1cn2nc(N3CCCCC3)ccc2n1
activity [1]: 52.5%
activity [2]: 72.9%

Cc1nc(-c2ccc(NC(=O)c3ccc(Br)o3)cc2)cs1
activity [1]: 68.5%
activity [2]: 67.5%

CCCCN=C1NN=C(c2ccc3c(c2)OCCO3)CS1
activity [1]: 47.9%
activity [2]: 31.8%

Cc1ccccc1Oc1cc(-n2ncc(Cl)c(Cl)c2=O)ncn1
activity [1]: 99.7%
activity [2]: 99.5%

Cc1cc2[nH]c3c4ccccc4nc(C)c3c2cc1C
activity [1]: 99.5%
activity [2]: 99.8%

Cc1cccc(/C=C/c2nc3ccccc3c(=O)[nH]2)c1
activity [1]: 61.5%
activity [2]: 65%

CCCCC[C@@H](C)N1C[C@H](COCc2ccccc2)Oc2cc(N3CC[C@@H](N(C)C)C3)ccc2S1(=O)=O
activity [1]: 13%
activity [2]: 43.6%

Cc1nc2cc(NC(=O)Nc3nccs3)ccc2n1C
activity [1]: 63.5%
activity [2]: 60.8%

O=C1[C@H]2[C@@H](/C=C/c3ccccc3)N3C(=O)CN(CC4CC4)C(=O)[C@@]3(Cc3ccccc3)[C@H]2C(=O)N1c1ccccc1
activity [1]: 73.9%
activity [2]: 97.8%

CN(NC(=O)c1ccc(Cl)cc1)c1nc(-c2ccccc2)nnc1C(F)(F)F
activity [1]: 61.9%
activity [2]: 57.8%

CCCc1ccc(-c2cc(C(=O)Nc3ccc([N+](=O)[O-])cn3)c3ccccc3n2)cc1
activity [1]: 43.2%
activity [2]: 33.6%

Cc1ccc2cc(/C=N/Nc3nc4ccccc4[nH]3)c(Cl)nc2c1
activity [1]: 88.2%
activity [2]: 83.6%

CN(C)CC(O)c1ccc(C=Cc2ccc(Cl)cc2)cc1 (stereo not drawn)
activity [1]: 98.3%
activity [2]: 97.2%

FC(F)(F)c1cc(CCN2CCNC[C@@H]2CC2CCCCC2)cc(C(F)(F)F)c1
activity [1]: 35.1%
activity [2]: 84.2%

CC1CCN(S(=O)(=O)c2ccc3c(c2)C(=NO)c2cc(S(=O)(=O)N4CCC(C)CC4)ccc2-3)CC1
activity [1]: 98.2%
activity [2]: 99%

COc1ccc(/C=C2\Oc3ccccc3C2=O)cc1
activity [1]: 76.7%
activity [2]: 74.3%

COc1cccc(C(=O)/C=C/Nc2cccc(O)c2)c1
activity [1]: 86%
activity [2]: 71.5%

CCOC(=O)NC(=O)CSc1nc(C)cc(C)c1C#N
activity [1]: 71%
activity [2]: 61.4%

COc1ccc(-c2cc3nc[nH]c(=O)c3s2)cc1
activity [1]: 61.5%
activity [2]: 58.2%

O=C(NC(=S)N1CCc2ccccc21)c1ccccc1
activity [1]: 65.3%
activity [2]: 72.6%

O=C(N/N=C/c1cc(Br)cs1)c1ccc2c(c1)OCCO2
activity [1]: 78.8%
activity [2]: 77.9%

CCOC(=O)C1=CCN(S(=O)(=O)c2ccccc2C)C1c1ccc(Cl)cc1 (stereo not drawn)
activity [1]: 10.1%
activity [2]: -8.28%

N/C(Cc1ccc(Cl)cc1)=N\OC(=O)c1cccc2ccccc12
activity [1]: 99%
activity [2]: 97.5%

CCCC(=O)OCCNc1cc(Sc2nccn2C)c2nonc2c1[N+](=O)[O-]
activity [1]: 35.8%
activity [2]: 97.2%
